Candida biofilm = clotrimazole potentiators killing Candida biofilms, primary screen, with clotrimazole, Alamar Blue; C. albicans biofilm + clotrimazole; inhibition, % at 6 µM; hit rate 0.14% among 85,000;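 active = inhibition above 20%; inactive = inhibition below 20%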;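 also: preformed 24 hr biofilms exposed to compound for 48 hr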
ERb SRC1 inh = inhibitors of ERβ-SRC1 coactivator interaction, primary screen, biochemical, TR-FRET, ERβ LBD, SRC-1 peptide | AID 633, 2007 | inhibition, % at 25.6 µM | TR-FRET ER-beta LBD / SRC1-Cy5 peptide binding; receptor agonist-loaded with 1 µM estradiol | hit rate 1.3% among 86,000;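 active = compounds whose percent inhibition of the receptor-coactivator binding signal exceeds about 50% in the single-dose screen, limit read from the data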
Target sequence (Q92731 whole entry, looked up, the tested form may be a part): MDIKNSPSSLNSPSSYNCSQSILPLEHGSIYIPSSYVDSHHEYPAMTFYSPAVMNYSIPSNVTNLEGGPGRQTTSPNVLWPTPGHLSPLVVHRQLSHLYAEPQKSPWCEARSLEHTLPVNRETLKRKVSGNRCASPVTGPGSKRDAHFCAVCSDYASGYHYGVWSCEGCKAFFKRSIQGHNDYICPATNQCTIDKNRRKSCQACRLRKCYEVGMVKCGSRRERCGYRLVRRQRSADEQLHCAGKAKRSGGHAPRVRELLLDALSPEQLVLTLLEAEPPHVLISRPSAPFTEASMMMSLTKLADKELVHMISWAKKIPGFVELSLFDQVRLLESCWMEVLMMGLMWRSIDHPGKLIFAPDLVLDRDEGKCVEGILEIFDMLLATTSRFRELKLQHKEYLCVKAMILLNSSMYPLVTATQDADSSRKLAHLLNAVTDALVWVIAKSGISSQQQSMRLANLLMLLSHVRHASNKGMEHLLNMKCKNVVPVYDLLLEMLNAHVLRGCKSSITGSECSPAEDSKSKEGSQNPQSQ
EphB4 ephrin blk = EphB4-ephrin-B2 interaction antagonists, primary screen, biochemical, TNYL-RAW peptide probe, fluorescence polarization; Ephrin type-B receptor 4 (Homo sapiens), P54760; EphB4 LBD / TNYL-RAW-Alexa532 peptide; inhibition, % at 7 µM; hit rate 0.15% among 97,000; AID 720, 2007;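 active = inhibition above the screen-wide mean inhibition plus 3 SD, cut at about 15% in these data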
MT1-MMP txn act = MT1-MMP promoter reporter activation – cell-based, luciferase luminescence, primary screen; HT1080 MT1-MMP promoter luciferase reporter, overnight; hits give high values; activation factor at 10 µM; hit rate 0.16% among 86,000;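 active = activation factor of at least 2 for MT1-MMP transcription at 10 µM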
ERa coact inh = ERα–SRC-1 coactivator interaction inhibitors, primary screen, biochemical, TR-FRET, ERα LBD, estradiol-bound. inhibition, % at 25.6 µM. AID 629, 2007. Estrogen receptor (Homo sapiens), P03372. TR-FRET ER-alpha LBD / SRC-1 peptide. hit rate 1.7% among 86,000; in the data active = inhibition above about 50%
ERa coact pot = enhancers of ERα–SRC-1 coactivator binding, primary screen, biochemical, TR-FRET, ERα LBD, low estradiol; Estrogen receptor (Homo sapiens), P03372; TR-FRET ERalpha-LBD/SRC-Cy5 coactivator binding, 2 h; 100 = basal binding, no effect; coactivator binding (% of control), % at 25.6 µM; hit rate 1.3% among 86,000; in the data active = activity above about 200%;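 also: binding measured in presence of low estradiol as agonist stimulus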
Numbers stand for hits; i = inactive; nt = no result given; [ ] = another dose, or the depositor's remark. The list is not random: actives were taken first. Their share in the collection is about 3.2%.

SMILES | Candida biofilm | ERb SRC1 inh | EphB4 ephrin blk | MT1-MMP txn act | ERa coact inh | ERa coact pot
CC1(C)Cc2ccccc2C(c2cc3ccccc3oc2=O)=N1 | i | i | i | i | i | i
O=C(CCCCCn1c(=S)[nH]c2ccccc2c1=O)NCc1ccc2c(c1)OCO2 | nt | nt | i | nt | nt | nt
CCCCNC(=O)C(Cc1ccccc1)NS(=O)(=O)c1ccc2c(c1)c(=O)n(C)c(=O)n2C (stereo not drawn) | i | i | i | nt | 86[fluorescence artefact?] | i
Cc1onc(-c2ccccc2)c1C(=O)Nc1ccc(S(=O)(=O)NC2=NCCCCC2)cc1 | i | i | 20 | i | i | i
Cc1cccc(N2CSC3=C(C#N)C(c4ccc(C)o4)CC(=O)N3C2)c1 (stereo not drawn) | i | 68.1[fluorescence artefact?] | i | i | 82.7 | i
CCOC(=O)CC(=O)CSc1nnc(Cn2c(=O)sc3ccccc32)n1C | i | i | i | i | i | i
CC1(C)CC(=O)c2c(oc3cc4c(cc23)OCO4)C1 | nt | nt | nt | i | nt | nt
Cc1ccc2c(c1)c1c3n2CCCNC3CCC1 (stereo not drawn) | nt | nt | i | i | nt | nt
O=C(O)C[CH2][Ge](=[O])[O][Ge](=[O])[CH2]CC(=O)O | i | i | nt | i | i | i
COc1ccc(-c2nnc(-c3cc4c(ccc5ccccc54)oc3=O)o2)cc1 | i | i | i | i | 52 | i
COC(=O)c1ccccc1NS(=O)(=O)c1ccc2c3c(cccc13)C(=O)N2 | i | i | i | i | i | i
Cc1cc(C)c2nc(SCC(=O)N3CC(=O)Nc4ccccc43)c(C#N)cc2c1 | i | i | i | i | i | 461[fluorescence artefact?]
N#CC1=C(c2ccccc2)N=P(N2CCOCC2)(N2CCOCC2)N=C1N1CCOCC1 | i | i | nt | i | i | i
CCN(CC)c1ccc(NC(=O)c2cnc3ccccn3c2=O)c(C)c1 | i | i | nt | i | i | 629[fluorescence artefact?]
C/C(N)=C(/C#N)C(=O)CSc1nnnn1-c1ccc(C)cc1 | i | 64 | i | i | 51[fluorescence artefact?] | i
COc1ccc(-n2nnnc2SCC(N)=O)cc1 | i | i | i | i | i | i
O=C1NCCCC2c3cc(O)c4ccccc4c3OC12N1CCCCC1 (stereo not drawn) | i | 55 | i | i | i | i
CSc1ccc(S(=O)(=O)Nc2ccc(F)cc2)cc1 | i | i | i | i | 67[fluorescence artefact?] | i
FC(F)(F)c1cc(-c2ccco2)nc(-n2nnc3ccccc32)n1 | nt | nt | nt | i | nt | nt
COc1ccc(OC)c(C(c2nnnn2Cc2ccccc2)N2CCC(C(N)=O)CC2)c1 (stereo not drawn) | i | i | i | i | i | i
CCN=C1SC(CC(=O)NC(C)C)C(=O)N1CC (stereo not drawn) | i | i | i | i | i | 853[fluorescence artefact?]
O=C(CSc1nc2c(c(C(F)(F)F)n1)CCc1ccccc1-2)NCc1ccc(F)cc1 | i | i | i | i | i | 229
COc1cc(C2c3c(oc4ccccc4c3=O)C(=O)N2Cc2ccco2)ccc1O (stereo not drawn) | i | i | i | i | i | i
COc1cc(C(=O)Nc2nnc(-c3sccc3C)s2)cc(OC)c1OC | i | i | i | i | i | 475.5
COc1cc(NC(=O)CN2CC(c3ccccc3)CC2=O)cc(OC)c1 (stereo not drawn) | 20 | i | nt | i | i | i
SMILES | Candida biofilm | ERb SRC1 inh | EphB4 ephrin blk | MT1-MMP txn act | ERa coact inh | ERa coact pot
Cc1cccc(NC(=O)CSc2nnc(-c3ccc(S(=O)(=O)N4CCCC4)cc3)o2)c1 | i | i | 17 | i | i | i
Cc1cc(C)c2nc(SCC(=O)Nc3ccccc3N3CCOCC3)c(C#N)cc2c1 | i | i | i | i | i | 353[fluorescence artefact?]
CCCC[C@@H]1C[C@H]1C(NC(=O)c1ccco1)c1ccc(Cl)cc1 (stereo partly drawn) | nt | nt | nt | i | nt | nt
Cc1cc(O)ccc1Nc1nc(-c2sc(N)nc2C)cs1 | i | i | i | i | i | i
CCOc1ccccc1NC(=O)NC1CC2CCCC(C1)N2Cc1nnnn1CCc1ccccc1 (stereo not drawn) | i | i | nt | i | i | i
c1cncc(-c2nc3cc(Cc4ccc5oc(-c6cccnc6)nc5c4)ccc3o2)c1 | i | i | nt | i | i | 207[fluorescence artefact?]
CCOC(=O)CSc1nc2cc(OC)ccc2cc1C#N | i | i | i | i | i | 347[fluorescence artefact?]
COc1ccc(-c2cc3nc(-c4ccccc4)cc(N4CCC5(CC4)OCCO5)n3n2)cc1 | i | i | i | i | i | 267.1[fluorescence artefact?]
O=S(=O)(Cc1ccc(Cl)cc1)N1CCCC1 | i | i | i | i | i | i
CCc1nc2c(c(SC)nn2-c2ccccc2)c(N)c1C(=O)OC | nt | nt | i | nt | nt | nt
N#Cc1ccsc1NC(=O)COC(=O)CCCSc1nc2ccccc2s1 | i | i | i | i | i | i
COC(=O)[C@@]1(Cc2ccc(F)cc2)[C@H]2c3cc(C(=O)N(C)C)n(Cc4ccc(C)c(F)c4F)c3C[C@H]2CN1C(=O)c1ccccc1 | nt | nt | nt | i | nt | nt
Cc1ccc(C2C(C#N)=C(N)SC(N)=C2C#N)o1 | i | 66.8[fluorescence artefact?] | i | i | i | i
Cc1cc(C)n(-c2nnc(C)n2NS(C)(=O)=O)n1 | i | i | i | i | i | i
CCc1[nH]nc2c1C(c1cccc(OC(=O)N3CCOCC3)c1)C(C#N)=C(N)O2 (stereo not drawn) | i | i | i | i | i | 563
CC(C)CNS(=O)(=O)c1ccc(OCC(=O)NCC2CCCO2)c(Cl)c1 (stereo not drawn) | i | i | i | i | i | i
CCc1ccc(CNC(=O)C2CCC(=O)N2C2CCCCC2)cc1 (stereo not drawn) | i | i | i | i | i | i
C=CCc1cccc2cc(C(=O)NCc3cccnc3)c(=O)oc12 | i | i | nt | i | 81[fluorescence artefact?] | i
COC(=O)[C@@H]1C[C@H]1[C@@H](NS(=O)(=O)c1ccc(-c2ccccc2)cc1)c1ccccc1 | nt | nt | nt | i | nt | nt
Cc1ccc(S(=O)(=O)N2CCN(c3ccc(S(=O)(=O)N4CCOCC4)cn3)CC2)cc1 | i | i | i | nt | i | 345.9[fluorescence artefact?]
N#Cc1nc(-c2ccc(Cl)cc2)oc1N1CCCCC1 | i | i | i | i | i | i
COc1ccc(C(=O)c2ccc(N3CCN(C(=O)c4ccc(F)cc4)CC3)c(F)c2)cc1Br | i | i | i | i | i | 291.9[fluorescence artefact?]
O=C(N(c1ccccc1)c1ccccc1)n1ccnc1 | i | i | nt | i | i | i
CCC(O)CNc1nc(-n2nc(C)cc2C)nc2sc3c(c12)CCCC3 (stereo not drawn) | i | i | nt | i | i | 203
CC12CCC(C(=O)N3CCN(C(=O)C45CCC(C)(C(=O)O4)C5(C)C)CC3)(OC1=O)C2(C)C | i | i | i | i | i | i
COC(=O)c1ccc(COc2ccc3c(C)c(C)c(=O)oc3c2C)o1 | i | i | 21.6 | i | i | 444.5[fluorescence artefact?]
COc1cc(C2C(C#N)=C(N)Oc3cc(C)oc(=O)c32)cc2c1OCO2 (stereo not drawn) | i | 62 | i | i | 70 | i
COC(=O)[C@@]1(Cc2ccc(F)cc2)[C@H]2c3cc(C(=O)N(C)C)n(Cc4ccc(C(F)(F)F)nc4)c3C[C@H]2CN1C(=O)c1ccccc1 | nt | nt | nt | i | nt | nt

Screens as filed in PubChem BioAssay.
